About 95 (0.1%) of roughly 65,000 compounds were called active. Many of the other results were omitted from the sample, so actives are more common in it than they were. Unmarked numbers belong to inactive results.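 Rule for the calls: active = inhibition above the screen-wide mean inhibition plus 3 SD (cut at about 21% in these data); inactive = the rest.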

The experiment has as its target cAMP-dependent protein kinase catalytic subunit alpha (Homo sapiens) (UniProt P17612). Kind of experiment: PKA catalytic subunit kinase inhibition – biochemical, ATP-depletion luminescence, Kemptide substrate, primary screen (AID 524). To be noted: PKA Kemptide phosphorylation, Kinase-Glo ATP luminescence; at 6 µM; hits give high values.
With `Nc1nnc(SCCN2C(=O)c3ccccc3S2(=O)=O)s1`, the inhibition (usually the drop in the measured response relative to a control, in per cent) was 6.6%.
In the case of `COc1ccc2[nH]c(=O)c(CN(CC3CCCO3)C(=O)Nc3ccccc3)cc2c1` (centres undefined), the inhibition is -4.5%.
Consider `CC(=O)Nc1ccc(S(=O)(=O)NCCc2ccccc2)cc1`, for which the inhibition is 2.1%.
For `CCOCC(=O)Nc1cc(OC)c(Cl)cc1OC`, the inhibition is 5.6%.
As to `CCOC(=O)c1ccc(N2C(=O)CC(Sc3nc(O)c(CC)c(=O)[nH]3)C2=O)cc1` (centres undefined), the inhibition is 7.3%.
Consider `N#Cc1ccc(COC(=O)Cn2nnc(-c3ccccc3)n2)cc1`, for which the inhibition was 10.9%.
Take `CCc1cccc2c3c([nH]c12)C(CC)(CC(=O)O)OCC3` (centres undefined): the inhibition was -6.8%.
On to `CCOc1ccc(NC(=O)N(CCC(C)C)C(C)c2ccco2)cc1` (centres undefined), for which the inhibition is 4.9%.
The same measure for `CCn1c(=O)cc(OCC(=O)NCCCN2CCN(c3cccc(Cl)c3)CC2)c2ccccc21`: 9.2%; for `Cc1ccc(C)c(NC(=O)CSc2nnc(Cc3cccn3C)n2-c2ccc(F)cc2)c1`: 7.2%; for `O=C(C1CCN(c2nnc(-n3cccc3)s2)CC1)N1CCc2ccccc2C1`: -3.8%.
The same measure for `Cc1cc(C(=O)OCC(=O)NCc2ccco2)c(C)n1-c1ccccc1`: 0.4%.
Regarding `Cc1nc(SC(C)C)[nH]c(=O)c1Cc1ccccc1`, the inhibition was 5.4%.
As to `CC(=O)NC1CC2CCCC(C1)N2CC(=O)Nc1ccccc1` (centres undefined), the inhibition was 6%.
`CN1CCc2c(sc3c2c(NCc2ccco2)nc2nnnn23)C1`: the inhibition is 4.3%.
Under `Cc1ccc(S(=O)(=O)N2CCN(Cc3cccc(C)c3O)CC2)cc1` stands 6.3%.
Under `CC1=NC2(CCCc3c2no[n+]3[O-])N(O)C1(C)C` (centres undefined) stands -8%; under `O=C(O)Cc1ccc(NC(=O)C2CCCCC2C(=O)O)cc1` (centres undefined), 9.2%.
The same measure for `O=C(CN1CCN(C2CCCCC2)CC1)Nc1ccccc1N1CCCCC1`: 1.9%.
For `O=C(Nc1cnccn1)c1cccnc1`, the inhibition is 9%.
On to `CCN(c1ccccc1)S(=O)(=O)c1ccc(N)cc1`, for which the inhibition was 9%.
Regarding `COc1cccc(N2CC(C(=O)Nc3c(C)cccc3C)CC2=O)c1` (centres undefined), the inhibition was 4.7%.
The same measure for `O=C(Nc1nc2cc3c(cc2s1)OCCO3)c1cccc(S(=O)(=O)N2CCOCC2)c1`: 6.2%; for `O=C(Nc1cccnc1)c1noc2c1CCCCC2`: -2.8%.
Regarding `COC(CCN(C)C)(c1ccccc1)c1ccccc1`, the inhibition was 9.3%.
Turning to `CC(C)C(=O)Nc1c(C(=O)c2ccc(F)cc2)oc2ccccc12`, the inhibition was 2.9%.
Under `CN(C(=O)c1ccno1)c1nnc(-c2cccnc2)s1` stands 2.6%; under `Cc1ccc(-n2nc3c(c2NC(=O)CCC2CCCCC2)CS(=O)C3)cc1` (centres undefined), -4.5%.
The same measure for `O=C(Cc1cccs1)N1CCCC(c2nc(-c3ccc(S(=O)(=O)N4CCCC4)cc3)no2)C1` (centres undefined): 8.4%.
Turning to `Cc1cc(/C=N/n2cnnc2)c(C)n1-c1cccc(C(=O)O)c1`, the inhibition was 7.1%.
Turning to `Cc1ccc(S(=O)(=O)N2CCC(C(=O)N[C@@H](C)C(=O)NCc3ccccc3)CC2)cc1`, the inhibition is 1.2%.
As to `O=c1c2ccccc2nnn1CSc1nc2sc3c(c2c(=O)n1CC1CCCO1)CCC3` (centres undefined), the inhibition is 6.1%.
For `COc1cc(C2C3C(=O)N(c4ccccc4)C(=O)C3ON2c2ccccc2)ccc1O` (centres undefined), the inhibition was 4.7%.
As for `COc1cccc2cc(C(C)N(CCCN3CCOCC3)C(=O)Nc3ccc(Cl)cc3)oc12` (centres undefined), the inhibition was 0.5%.
`COc1ccc(OC)c2[nH]c(=O)c(CCNC(=O)C(C)(C)C)cc12`: the inhibition was 2.9%.
With `CCOC(=O)C1CCN(C(=O)C2CCN(S(=O)(=O)CC)CC2)CC1`, the inhibition is 0.3%.
With `CCn1cc(C(=O)NCC2COc3ccccc3O2)c2cc(OC)c(OC)cc2c1=O` (centres undefined), the inhibition is 2.4%.
In the case of `CC(C)C(C(=O)NC1CCCCC1)N(CC1CCCO1)C(=O)CNS(=O)(=O)c1ccc(F)cc1` (centres undefined), the inhibition is 4.8%.
Under `CN(CCc1ccccn1)S(=O)(=O)c1ccc2c3c(cccc13)C(=O)N2` stands 4.5%; under `CCN(Cc1ccncc1)C(=O)c1cccc(S(=O)(=O)N2CCOCC2)c1`, -8.8%; under `CC(C)(C)c1ccc(C(=O)CSc2ncn[nH]2)cc1`, 7.8%.
The same measure for `CCOC(=O)C1=C(C)NC(=O)N(C(C)=O)C1c1ccc(Cl)cc1` (centres undefined): 9.6%; for `O=C(NCC1CCCO1)C(C(=O)c1ccccc1)n1cc(Cl)ccc1=O` (centres undefined): 1.8%; for `CC(C)N(C(=O)Cn1c(SCC(=O)N2CCN(c3ccccc3)CC2)nc2ccccc21)C(C)C`: 7.5%.
On to `CCC(C)n1[nH]c(=O)cc1N` (centres undefined), for which the inhibition was -5.4%.
Turning to `CCOC(=O)CN1CC23C=CC(O2)C(C(=O)Nc2ccc(F)cc2)C3C1=O` (centres undefined), the inhibition is 2.5%.
`O=S(=O)(NCc1cccnc1)c1ccc(Br)s1`: the inhibition was -2.9%.
`Fc1ccccc1OCCCCn1cncn1`: the inhibition was 2.8%.
As for `CCOc1cc(/C=N/n2cnnc2)c(Br)cc1O`, the inhibition is 6.7%.
In the case of `CCCc1nc2ccccc2c(=O)n1NC(=O)c1c(O)c2ccccc2[nH]c1=O`, the inhibition is 7.9%.
With `Cc1nc(C)c(C(=O)Nc2cccc(C)c2C)o1`, the inhibition was -2.6%.
For the compound `CN(C(=O)COc1ccccc1)c1nnc(-c2ccncc2)s1`, the inhibition was 29.1% (active).
As for `CCOc1ccccc1Oc1cn[nH]c1-c1ccc(OC)cc1O`, the inhibition was -1.5%.
Regarding `Cc1nc(NC(=O)C23CCC(C)(C(=O)O2)C3(C)C)sc1C` (centres undefined), the inhibition is 1.8%.
The same measure for `Cc1cccc(N2CCN(C(=O)C3CCN(S(=O)(=O)c4cnc[nH]4)CC3)CC2)c1C`: 9.6%; for `O=C(CSc1nc2ncccc2[nH]1)Nc1ccc2c(c1)OCCO2`: -9.5%; for `CCCc1cc(=O)n2[nH]c(SCc3ccccc3)nc2n1`: 5.4%.
Take `O=C(Nc1ccc(S(=O)(=O)N2CCCC2)cc1Cl)C1=COCCO1`: the inhibition was -4.1%.
Take `COc1ccc(CCN=C2SCC(=O)N2C)cc1OC`: the inhibition was 5.5%.
Turning to `O=C(Oc1ccccc1)c1ccc2nccnc2c1`, the inhibition was 18.8%.
For `CCc1cc(Br)ccc1NC(=O)C1CCCO1` (centres undefined), the inhibition is 12.3%.
On to `O=C(C1CC1)N1CCN=C1SCc1ccc(Cl)cc1`, for which the inhibition is 6.8%.
The same measure for `CC1(C)Cc2cccc(OCC(=O)Nc3nccs3)c2O1`: 9.4%; for `COc1ccc(NC(=O)c2c(C)oc3c2CCCC3)cc1`: 4.6%.
Consider `CCCCn1c(SCC(=O)N2CCC(C(=O)OCC)CC2)nc2cc(S(N)(=O)=O)ccc21`, for which the inhibition is 2.4%.
In the case of `Cc1cc(C)c(C#N)c(SCc2ccc3c(c2)OCO3)n1`, the inhibition was 7.3%.
On to `CCCCNc1nc2c(c(=O)[nH]c(=O)n2C)n1CCOc1ccccc1`, for which the inhibition is -1.2%.
Under `CN(C(=O)c1ccccn1)c1nnc(-c2ccccn2)s1` stands -0.9%; under `CCc1ccc(CCC(=O)Nc2ccc(S(N)(=O)=O)cc2)o1`, -0.9%.
As for `CC(=O)Nc1ccc(-c2cn3cccnc3n2)cc1`, the inhibition is 3.9%.
As to `CN(C)S(=O)(=O)c1ccc(Oc2ccc(S(=O)(=O)N(C)C)cc2)cc1`, the inhibition was 9%.
As to `Cn1c(SCC(=O)Nc2cccc(NC(=O)c3cccs3)c2)nnc1-c1ccncc1`, the inhibition was 12.7%.
With `CCN(CC)CCN1C(=O)C(=O)/C(=C(/O)c2ccccc2)C1c1ccccc1F` (centres undefined), the inhibition was -5.4%.
Turning to `CN1C(=O)CC(N2CCN(c3ccccn3)CC2)C1=O` (centres undefined), the inhibition was 0.2%.
`O=C(Nc1nc(-c2ccc3c(c2)OCO3)cs1)c1ccncc1`: the inhibition is -1.3%.
As to `Cc1cccc(-n2c(Cc3cc(=O)[nH]c(=O)[nH]3)nnc2SC(C)C)c1`, the inhibition was -8.8%.
Take `O=C(NCCCNCc1ccccc1)c1ccc(/C=N/O)nc1`: the inhibition was 9.9%.
Under `Cn1c(=NC(=O)CSCC(=O)N2CCOCC2)sc2ccccc21` stands 7.1%; under `NC(=O)CCCC1=NS(=O)(=O)c2ccccc2N1`, 5.7%.
Turning to `COCCCNC(=O)c1ccc(CNS(=O)(=O)c2ccc(NC(C)=O)cc2)cc1`, the inhibition is -2.5%.
On to `Cc1ccc(S(=O)(=O)N2CCOCC2)cc1C(=O)NCc1ccc(F)cc1`, for which the inhibition was 8.8%.
The same measure for `COc1ccc2c(c1)OC(O)(C(F)(F)C(F)F)CC2=O` (centres undefined): 4.1%; for `Cc1cc(C)cc(NC(=O)N2CCC(NC(=O)c3ccc(F)cc3)CC2)c1`: 5.9%.
Turning to `COc1cc(Cl)c(S(=O)(=O)n2cnc(C)c2)cc1Cl`, the inhibition was 4.9%.
Take `O=C(O)COc1nsnc1N1CCOCC1`: the inhibition is -0.4%.
Turning to `Cc1cccc(CC(=O)Nc2c3c(nn2-c2cccc(Cl)c2)CS(=O)C3)c1` (centres undefined), the inhibition is 9.5%.
For `O=C1NC(c2cc3c(cc2Cl)OCO3)Oc2ccccc21` (centres undefined), the inhibition was -12.4%.
Regarding `c1ccc(CCc2nc(-c3ccncc3)no2)cc1`, the inhibition was 6.7%.
Under `O=C(NCCC1=CCCCC1)C1CCN(Cc2cnn(-c3ccccc3)c2-n2cccc2)CC1` stands 6.6%.
As to `CCOc1nc(-c2ccc(OC)cc2)ccc1-c1noc(-c2cc(OC)c(OC)c(OC)c2)n1`, the inhibition was -0.3%.
Take `CCCNS(=O)(=O)c1ccc2c(c1)CCCN2C(C)=O`: the inhibition was 9.1%.
For `O=c1c2ccccc2[nH]c(=S)n1CCN1CCC(=C(c2ccc(F)cc2)c2ccc(F)cc2)CC1`, the inhibition is -4.7%.
Under `O=C(Nc1nc(-c2ccncc2)cs1)C1COc2ccccc2O1` (centres undefined) stands 103% (active); under `Cn1c(=O)[nH]c(=O)c2c1nc(CN1CCN(c3ccccc3F)CC1)n2CCc1ccccc1`, 1.4%; under `CC(=O)Cc1nsc(NC(=O)c2ccc(COc3ccc(C)cc3)o2)n1`, 11.4%.
`O=C(NCc1ccc(Cl)cc1)c1cc2c(nc3sccn32)s1`: the inhibition is 2.8%.
Consider `CCOc1ccccc1Nc1nnc(SCc2ccc(C(=O)OC)o2)s1`, for which the inhibition is 4.4%.
For the compound `CCCCCN(C(=O)NC(=O)Nc1ccccc1OC)S(C)(=O)=O`, the inhibition is 8.1%.
On to `CCOC(=O)N1CCN(CC(=O)c2c(C)[nH]c3ccccc23)CC1`, for which the inhibition is -3.4%.
